Where “and” joins values, the source holds several entries; their conditions need not be identical. Identical values can stand only once. Records with an inconclusive call do not appear. Some structures have more than one record in an assay (separate samples or runs), and their calls can disagree. Calls of active or inactive are those of the source. The calls were made as follows, unless noted: active = hit-call score of the fitted dose curve at least 0.9, where 1 is the maximum; inconclusive = response in the unintended direction; inactive = score below 0.9.
Tests used:
[1] = molecular target: Bile acid receptor (Homo sapiens) (UniProt Q96RI1); test: ATG_IR1_CIS: Attagene CIS-FACTORIAL HepG2 Assay for human Nuclear Receptor Subfamily 1 Group H Member 4 (NR1H4), IR1 submotif (AID 2282946; active = hit-call score of the fitted dose curve at least 0.9, where 1 is the maximum; inactive = score below 0.9); details: IR1 reporter transcription, actives raise or lower the signal
Bile acid receptor (Homo sapiens), sequence (Q96RI1 whole entry, looked up): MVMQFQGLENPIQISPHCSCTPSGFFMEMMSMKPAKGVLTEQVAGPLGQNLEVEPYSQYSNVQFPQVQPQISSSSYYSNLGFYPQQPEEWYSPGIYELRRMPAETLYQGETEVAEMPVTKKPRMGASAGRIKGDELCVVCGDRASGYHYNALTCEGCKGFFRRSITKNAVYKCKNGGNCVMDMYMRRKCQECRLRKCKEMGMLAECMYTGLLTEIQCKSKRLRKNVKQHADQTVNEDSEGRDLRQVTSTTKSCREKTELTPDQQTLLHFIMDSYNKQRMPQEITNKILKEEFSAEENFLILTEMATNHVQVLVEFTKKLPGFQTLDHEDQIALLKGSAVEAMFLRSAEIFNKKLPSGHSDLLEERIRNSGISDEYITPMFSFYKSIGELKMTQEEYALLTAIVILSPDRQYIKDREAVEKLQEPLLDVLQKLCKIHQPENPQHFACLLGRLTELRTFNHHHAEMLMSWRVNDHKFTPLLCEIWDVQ
How it was run: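 Readout: reporter transcript levels by RT-PCR with fluorescent capillary electrophoresis, from HepG2 cells transiently transfected with multiplexed cis-regulated reporters and dosed 24 h. Gain- or loss-of-signal fitted versus DMSO negative control.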

[2] = ATG_PPRE_CIS: Attagene CIS-FACTORIAL HepG2 Assay for human Peroxisome Proliferator-activated Response Element (PPRE) (AID 2282958; active = hit-call score of the fitted dose curve at least 0.9, where 1 is the maximum; inactive = score below 0.9); details: HepG2 PPRE cis-element reporter, Attagene transcription factor profiling; actives raise or lower the signal
How it was run: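 Read-out: fluorescent reporter mRNA fragments resolved by capillary electrophoresis after RT-PCR. HepG2 cells carried transiently transfected PPRE-driven cis reporter constructs and were dosed for 24 h; gain or loss of signal fitted relative to DMSO.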

[3] = ATG_M_19_TRANS: Attagene TRANS-FACTORIAL HepG2 Assay for M19 Transcription Factor (Internal Marker) (AID 2282974); details: HepG2 Attagene TRANS-FACTORIAL M19 internal marker reporter
How it was run: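 24 h chemical exposure of transiently transfected HepG2 (MRTU library). RNA → oligo(dT) RT → PCR → 6-FAM labelling → HpaI cut → CE fluorescence. Positive-direction fit vs DMSO baseline; background internal-marker readout.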

[4] = ATG_GAL4_TRANS: Attagene TRANS-FACTORIAL HepG2 Assay for GAL4 (Internal Marker) (AID 2282976); details: HepG2 Attagene TRANS GAL4 internal marker reporter
How it was run: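 RT-PCR/capillary electrophoresis readout of reporter mRNA. HepG2, transient MRTU transfection (GAL4-UAS reporters), 24 h compound exposure. Background-control endpoint, positive direction vs DMSO baseline.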

[5] = molecular target: Oxysterols receptor LXR-beta (Homo sapiens) (UniProt P55055); test: ATG_LXRb_TRANS: Attagene TRANS-FACTORIAL HepG2 Assay for human Liver X Receptor beta (LXRb) (AID 2282981); details: HepG2 Attagene TRANS GAL4-LXRb reporter, mRNA
Oxysterols receptor LXR-beta (Homo sapiens), sequence (P55055 whole entry, looked up, the tested form may be a part): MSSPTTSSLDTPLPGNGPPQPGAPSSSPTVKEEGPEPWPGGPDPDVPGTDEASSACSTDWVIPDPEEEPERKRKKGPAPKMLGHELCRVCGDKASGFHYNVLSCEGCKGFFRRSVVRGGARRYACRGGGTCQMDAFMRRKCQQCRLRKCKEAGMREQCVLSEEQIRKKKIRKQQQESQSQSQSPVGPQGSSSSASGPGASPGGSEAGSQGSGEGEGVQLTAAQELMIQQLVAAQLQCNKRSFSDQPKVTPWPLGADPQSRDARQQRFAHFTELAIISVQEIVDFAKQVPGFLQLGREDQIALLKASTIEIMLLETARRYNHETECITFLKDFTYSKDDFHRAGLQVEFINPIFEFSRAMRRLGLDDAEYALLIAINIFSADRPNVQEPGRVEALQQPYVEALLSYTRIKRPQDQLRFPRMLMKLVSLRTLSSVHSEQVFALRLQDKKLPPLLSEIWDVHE
How it was run: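 Measures induction of a Gal4-driven reporter transcript in HepG2 cells expressing an exogenous LXRb-Gal4 fusion. Cells are exposed to compound for 24 h before RNA isolation and RT-PCR with capillary electrophoresis detection.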

[6] = molecular target: Cellular tumor antigen p53 (Homo sapiens) (UniProt P04637); test: ATG_p53_CIS: Attagene CIS-FACTORIAL HepG2 Assay for human p53 Transcription Factor (AID 2282994; active = hit-call score of the fitted dose curve at least 0.9, where 1 is the maximum; inactive = score below 0.9); details: HepG2 p53 cis-element reporter, Attagene mRNA; actives raise or lower the signal
Cellular tumor antigen p53 (Homo sapiens), sequence (P04637 whole entry, looked up): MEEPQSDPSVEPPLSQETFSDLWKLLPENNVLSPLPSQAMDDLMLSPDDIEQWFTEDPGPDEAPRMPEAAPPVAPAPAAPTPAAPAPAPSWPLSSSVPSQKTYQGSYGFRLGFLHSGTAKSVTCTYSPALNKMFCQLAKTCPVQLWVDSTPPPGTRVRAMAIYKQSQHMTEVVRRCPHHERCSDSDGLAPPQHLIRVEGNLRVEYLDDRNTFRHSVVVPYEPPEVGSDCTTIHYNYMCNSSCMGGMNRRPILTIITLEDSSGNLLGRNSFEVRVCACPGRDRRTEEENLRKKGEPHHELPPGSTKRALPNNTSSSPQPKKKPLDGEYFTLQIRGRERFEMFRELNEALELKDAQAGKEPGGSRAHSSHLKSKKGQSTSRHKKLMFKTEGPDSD
How it was run: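 Endogenous p53 activity read in transiently transfected HepG2 from a cis-element-driven reporter transcript after 24 h exposure. RNA reverse-transcribed, PCR-amplified, fluorescently labelled and sized by capillary electrophoresis; gain or loss fitted against DMSO baseline.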

[7] = molecular target: human Peroxisome Proliferator-activated Receptor delta (PPARd), PPARD (gene 5467) (UniProt Q03181); test: ATG_PPARd_TRANS: Attagene TRANS-FACTORIAL HepG2 Assay for human Peroxisome Proliferator-activated Receptor delta (PPARd) (AID 2283002)
human Peroxisome Proliferator-activated Receptor delta (PPARd), PPARD (gene 5467), sequence (Q03181 whole entry, looked up, the tested form may be a part): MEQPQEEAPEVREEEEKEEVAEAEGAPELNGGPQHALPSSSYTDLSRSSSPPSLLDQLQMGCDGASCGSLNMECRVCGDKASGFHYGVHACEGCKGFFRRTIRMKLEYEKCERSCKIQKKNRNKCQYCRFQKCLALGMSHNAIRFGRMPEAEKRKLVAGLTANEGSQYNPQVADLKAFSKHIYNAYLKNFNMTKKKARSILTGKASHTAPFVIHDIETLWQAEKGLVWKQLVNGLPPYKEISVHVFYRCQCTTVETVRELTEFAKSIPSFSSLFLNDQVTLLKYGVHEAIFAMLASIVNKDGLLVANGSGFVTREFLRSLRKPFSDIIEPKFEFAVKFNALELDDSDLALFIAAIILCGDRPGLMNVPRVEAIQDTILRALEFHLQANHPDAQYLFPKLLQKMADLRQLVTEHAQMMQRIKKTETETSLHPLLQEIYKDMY
How it was run: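 Measured quantity: GAL4-UAS reporter transcript induction in HepG2 after 24 h chemical dosing, with NR-Gal4 chimeras supplied by transient transfection. Detection by RT-PCR and capillary electrophoresis; upward fit against DMSO.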

[8] = molecular target: human Vitamin D Receptor (VDR), VDR (gene 7421) (UniProt P11473); test: ATG_VDR_TRANS: Attagene TRANS-FACTORIAL HepG2 Assay for human Vitamin D Receptor (VDR) (AID 2283022)
How it was run: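 RT-PCR/capillary electrophoresis read-out of reporter mRNA induction in transiently transfected HepG2; 24 h dosing; chimeric NR-Gal4 (TRANS format); gain-of-signal fit against DMSO baseline.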

[9] = ATG_XTT_Cytotoxicity: Cytotoxicity Assessment in the Attagene TRANS-FACTORIAL HepG2 Assay (AID 2283584)
How it was run: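 XTT readout of cell number in transfected HepG2 cells, 24 h post-dosing; DMSO serves as negative control and baseline, with activity taken as loss of viability signal.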

[10] = TOX21_p53_BLA_p2_viability: Viability Assessment in the Tox21 HCT-116 p53 Agonism Beta-lactamase Assay, Phase 2 (AID 2283591);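 also: actives lower the ATP signal meaning cytotoxicity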
How it was run: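 HCT-116 p53-bla cells (4000/well) rested 5 h at 37C, then received compounds in DMSO (217-fold dilution) for 16 h at 37C, 5% CO2. After the CCF4 read, CellTiter-Glo was added; ATP luminescence was read after 30 min at room temperature.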

[11] = CCTE_Harrill_HTTr_Viability_MCF7: CCTE's 6-hour Cell Viability Assessment for the High-Throughput Transcriptomics (HTTr) Platform, in MCF-7 cells cultured in DMEM + 10% fetal bovine serum, Harrill Lab (AID 2284010; active = hit-call score of the fitted dose curve at least 0.9, where 1 is the maximum; inactive = score below 0.9)
How it was run: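 Propidium iodide exclusion, imaged by high-content analysis, gauged viability after a six-hour exposure across eight concentrations. Cells were MCF-7 grown in DMEM with 10% fetal bovine serum; fits run in both directions against DMSO.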

[12] = molecular target: Nuclear receptor subfamily 1 group I member 3 (Homo sapiens) (UniProt Q14994); test: ATG_CAR_TRANS: Attagene TRANS-FACTORIAL HepG2 Assay for human Constitutive Androstane Receptor (CAR) (AID 2282969); details: HepG2 Attagene TRANS-FACTORIAL CAR reporter;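 also: activators raise reporter mRNA above DMSO so AC50 marks induction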
Nuclear receptor subfamily 1 group I member 3 (Homo sapiens), sequence (Q14994 whole entry, looked up, the tested form may be a part): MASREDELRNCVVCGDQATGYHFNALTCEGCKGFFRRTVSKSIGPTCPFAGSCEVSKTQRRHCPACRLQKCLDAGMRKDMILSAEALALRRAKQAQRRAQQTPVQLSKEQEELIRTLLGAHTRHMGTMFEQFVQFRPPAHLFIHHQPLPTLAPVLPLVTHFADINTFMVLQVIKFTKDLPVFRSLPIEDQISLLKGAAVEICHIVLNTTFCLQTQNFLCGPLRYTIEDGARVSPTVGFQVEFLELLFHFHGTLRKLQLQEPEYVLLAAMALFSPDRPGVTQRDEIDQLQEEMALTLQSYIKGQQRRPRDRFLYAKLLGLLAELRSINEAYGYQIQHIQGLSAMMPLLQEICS
How it was run: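 Steps: transient transfection of HepG2 with multiple GAL4-UAS reporter units; 24 h compound incubation; RNA isolation, RT-PCR, 6-FAM primer extension, HpaI digest; capillary electrophoresis. Gain-of-signal relative to DMSO negative control.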

[13] = ACEA_ER_AUC_viability: ACEA Biosciences xCELLigence Real-Time Cell Analysis on Estrogen Receptor Agonism for Viability (AID 2283782);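 also: hit means loss of impedance signal meaning reduced cell growth or viability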
How it was run: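 Continuous-exposure impedance cell analysis uses T-47D cells in charcoal-stripped serum, eight 1:4 dilutions topping at 100 uM final, biological duplicate. Area under the growth curve at 80 h is fitted against DMSO baseline.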

[14] = molecular target: Glucocorticoid receptor (Homo sapiens) (UniProt P04150); test: ATG_GR_TRANS: Attagene TRANS-FACTORIAL HepG2 Assay for human Glucocorticoid Receptor (GR) (AID 2282978); details: HepG2 Attagene TRANS GR reporter, mRNA transcription;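 also: activators score as hits since higher reporter transcript over DMSO is fitted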
Glucocorticoid receptor (Homo sapiens), sequence (P04150 whole entry, looked up, the tested form may be a part): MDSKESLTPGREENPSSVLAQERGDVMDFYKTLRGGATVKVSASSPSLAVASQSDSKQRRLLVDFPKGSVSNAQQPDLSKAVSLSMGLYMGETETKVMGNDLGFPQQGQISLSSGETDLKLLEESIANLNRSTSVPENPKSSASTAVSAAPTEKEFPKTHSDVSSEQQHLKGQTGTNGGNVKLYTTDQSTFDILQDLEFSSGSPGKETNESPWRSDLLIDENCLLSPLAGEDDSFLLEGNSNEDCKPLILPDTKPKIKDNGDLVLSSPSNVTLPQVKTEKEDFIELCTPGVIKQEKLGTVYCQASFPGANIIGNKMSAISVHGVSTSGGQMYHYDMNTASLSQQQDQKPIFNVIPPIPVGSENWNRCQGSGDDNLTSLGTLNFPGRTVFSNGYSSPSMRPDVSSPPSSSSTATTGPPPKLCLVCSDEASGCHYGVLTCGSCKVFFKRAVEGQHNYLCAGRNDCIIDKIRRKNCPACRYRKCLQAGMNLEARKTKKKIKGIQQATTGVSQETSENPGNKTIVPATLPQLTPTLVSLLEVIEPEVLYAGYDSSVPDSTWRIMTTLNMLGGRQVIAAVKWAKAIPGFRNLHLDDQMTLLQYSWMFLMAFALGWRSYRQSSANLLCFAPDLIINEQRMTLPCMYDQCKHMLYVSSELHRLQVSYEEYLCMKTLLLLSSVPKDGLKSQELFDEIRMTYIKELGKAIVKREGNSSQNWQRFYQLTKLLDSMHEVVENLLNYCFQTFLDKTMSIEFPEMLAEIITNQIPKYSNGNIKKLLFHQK
How it was run: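 Transient MRTU transfection of HepG2 (GAL4-UAS reporters, exogenous NR-GAL4 chimeras), 24 h dosing. Readout: reporter transcript via RT-PCR + capillary electrophoresis fluorescence. Positive direction vs DMSO baseline.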

[15] = molecular target: Oxysterols receptor LXR-alpha (Homo sapiens) (UniProt Q13133); test: ATG_LXRa_TRANS: Attagene TRANS-FACTORIAL HepG2 Assay for human Liver X Receptor alpha (LXRa) (AID 2282980); details: HepG2 Attagene TRANS reporter, LXRa transactivation
Oxysterols receptor LXR-alpha (Homo sapiens), sequence (Q13133 whole entry, looked up, the tested form may be a part): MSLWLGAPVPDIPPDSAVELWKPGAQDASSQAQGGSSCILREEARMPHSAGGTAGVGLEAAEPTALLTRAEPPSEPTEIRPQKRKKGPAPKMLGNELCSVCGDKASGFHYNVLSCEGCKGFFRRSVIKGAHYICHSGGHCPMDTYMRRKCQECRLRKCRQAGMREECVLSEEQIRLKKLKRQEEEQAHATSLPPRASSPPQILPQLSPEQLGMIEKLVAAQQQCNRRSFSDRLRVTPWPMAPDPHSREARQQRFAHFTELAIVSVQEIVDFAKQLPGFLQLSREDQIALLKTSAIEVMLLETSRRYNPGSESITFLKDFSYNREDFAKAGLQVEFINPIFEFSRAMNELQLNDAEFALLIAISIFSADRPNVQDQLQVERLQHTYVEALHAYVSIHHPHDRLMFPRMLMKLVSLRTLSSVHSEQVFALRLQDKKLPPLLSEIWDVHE
How it was run: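 Read-out: reporter transcript levels by RT-PCR plus capillary electrophoresis, fluorescence intensity. Transiently transfected HepG2, exogenous NR-GAL4 chimera, GAL4-UAS reporters; 24 h compound exposure. Activity = increase over DMSO negative control.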

[16] = molecular target: human RAR-related Orphan Receptor gamma (RORg), RORC (gene 6097) (UniProt P51449); test: ATG_RORg_TRANS: Attagene TRANS-FACTORIAL HepG2 Assay for human RAR-related Orphan Receptor gamma (RORg) (AID 2283011);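 as to AC50: potency for induction of reporter transcripts above DMSO so activators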
human RAR-related Orphan Receptor gamma (RORg), RORC (gene 6097), sequence (P51449 whole entry, looked up, the tested form may be a part): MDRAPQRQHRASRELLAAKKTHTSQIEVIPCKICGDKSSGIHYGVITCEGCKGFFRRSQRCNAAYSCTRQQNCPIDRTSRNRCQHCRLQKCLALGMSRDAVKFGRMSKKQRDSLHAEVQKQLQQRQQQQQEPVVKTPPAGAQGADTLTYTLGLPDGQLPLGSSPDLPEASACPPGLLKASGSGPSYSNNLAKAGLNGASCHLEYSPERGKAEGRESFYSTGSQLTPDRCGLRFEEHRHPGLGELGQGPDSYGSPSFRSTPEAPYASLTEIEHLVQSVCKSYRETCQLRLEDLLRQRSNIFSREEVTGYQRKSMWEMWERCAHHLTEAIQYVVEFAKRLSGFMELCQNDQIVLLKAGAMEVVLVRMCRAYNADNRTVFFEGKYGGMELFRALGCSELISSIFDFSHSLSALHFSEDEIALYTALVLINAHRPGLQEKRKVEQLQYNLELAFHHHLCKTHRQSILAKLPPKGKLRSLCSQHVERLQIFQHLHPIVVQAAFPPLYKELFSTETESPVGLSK
How it was run: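 Transient MRTU transfection of HepG2 (TRANS format, exogenous NR-Gal4 chimera). 24 h dosing. Total RNA → oligo(dT) RT → PCR → 6-FAM labelling → HpaI cut → CE. Gain vs DMSO.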

[17] = TOX21_p53_BLA_p3_viability: Viability Assessment in the Tox21 HCT-116 p53 Agonism Beta-lactamase Assay, Phase 3 (AID 2283593);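 also: cells exposed to compound for 16 h before reading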
How it was run: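 HCT-116 cells (4000/well) rested 5 h at 37C, then got DMSO compounds by pin tool (217-fold dilution) for 16 h at 37C, 5% CO2. After the bla read, CellTiter-Glo was added and luminescence read at 30 min, room temperature.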

[18] = TOX21_p53_BLA_p4_viability: Viability Assessment in the Tox21 HCT-116 p53 Agonism Beta-lactamase Assay, Phase 4 (AID 2283597);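 also: hits lower the luminescence signal meaning cytotoxicity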
How it was run: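 ATP content by CellTiter-Glo luminescence, 30 min RT, read after the beta-lactamase ratio step. Cells: HCT116, 4000/well, compound added after 5 h, exposure 16 h at 37C. Signal loss = reduced viability.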

[19] = molecular target: human RAR-related Orphan Receptor beta (RORb), RORB (gene 6096) (UniProt Q92753); test: ATG_RORb_TRANS: Attagene TRANS-FACTORIAL HepG2 Assay for human RAR-related Orphan Receptor beta (RORb) (AID 2283010)
human RAR-related Orphan Receptor beta (RORb), RORB (gene 6096), sequence (Q92753 whole entry, looked up, the tested form may be a part): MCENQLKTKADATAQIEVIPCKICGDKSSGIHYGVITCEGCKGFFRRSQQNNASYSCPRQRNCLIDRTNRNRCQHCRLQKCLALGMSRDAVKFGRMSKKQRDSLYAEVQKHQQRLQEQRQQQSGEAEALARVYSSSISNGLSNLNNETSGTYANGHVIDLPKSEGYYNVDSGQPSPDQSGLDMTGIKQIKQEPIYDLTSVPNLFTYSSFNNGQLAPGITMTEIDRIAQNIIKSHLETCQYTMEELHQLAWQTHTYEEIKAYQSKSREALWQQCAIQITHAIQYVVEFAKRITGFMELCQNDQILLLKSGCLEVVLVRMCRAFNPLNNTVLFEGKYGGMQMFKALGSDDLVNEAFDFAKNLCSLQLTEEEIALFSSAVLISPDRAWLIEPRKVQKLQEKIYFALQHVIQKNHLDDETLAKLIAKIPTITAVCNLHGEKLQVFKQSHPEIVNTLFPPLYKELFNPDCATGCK
How it was run: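 Read-out is reporter mRNA induction, quantified by RT-PCR with fluorescent capillary electrophoresis, 24 h post-dose in transiently transfected HepG2 expressing exogenous NR-Gal4 chimera. Activity fitted upward versus DMSO.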

[20] = molecular target: Retinoic acid receptor alpha (Homo sapiens) (UniProt P10276); test: ATG_DR5_RAR_CIS: Attagene CIS-FACTORIAL HepG2 Assay for human Retinoic Acid Receptor Alpha (RARE), DR5 submotif (AID 2282934; active = hit-call score of the fitted dose curve at least 0.9, where 1 is the maximum; inactive = score below 0.9); details: HepG2 Attagene cis-factorial RARE DR5 reporter, mRNA; actives raise or lower the signal
Retinoic acid receptor alpha (Homo sapiens), sequence (P10276 whole entry, looked up): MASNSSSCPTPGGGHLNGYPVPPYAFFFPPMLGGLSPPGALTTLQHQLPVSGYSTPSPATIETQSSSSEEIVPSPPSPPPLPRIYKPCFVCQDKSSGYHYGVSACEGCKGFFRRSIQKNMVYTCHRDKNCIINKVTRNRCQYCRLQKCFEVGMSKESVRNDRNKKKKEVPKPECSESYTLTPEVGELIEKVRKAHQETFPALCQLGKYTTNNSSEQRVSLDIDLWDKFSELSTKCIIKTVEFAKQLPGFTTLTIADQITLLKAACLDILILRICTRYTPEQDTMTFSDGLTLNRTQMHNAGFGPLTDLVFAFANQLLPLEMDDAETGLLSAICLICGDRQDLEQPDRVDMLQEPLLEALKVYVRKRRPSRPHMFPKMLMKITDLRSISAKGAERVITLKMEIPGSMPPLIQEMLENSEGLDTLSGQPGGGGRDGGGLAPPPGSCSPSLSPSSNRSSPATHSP
How it was run: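 Transfected HepG2 reporter cells are exposed to chemicals for 24 h. Then RNA is extracted and the DR5 element reporter transcript is measured by RT-PCR and capillary electrophoresis, with bidirectional curve fitting relative to DMSO.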

Measured: AC50

CC(=O)c1cc2c(cc1C)C(C)(C)C(C)CC2(C)C (stereo not drawn)
active: [1] 179 µM
inactive: [2] | [3] | [4] | [5] | [6] | [7] | [8] | [9] | [10] | [11]

NNc1ccccc1
inactive: [12] | [5] | [13]

O=[N+]([O-])c1cc(C(F)(F)F)c(Cl)c([N+](=O)[O-])c1Cl
active: [14] 33.4 µM | [7] 41.1 µM | [16] 7.97 µM | [10] 35.2 µM | [17] 35.6 µM | [18] 35.9 µM
inactive: [1] | [15] | [5] | [6]

O=C(O)c1cc[c]([Hg][Cl])cc1
inactive: [1] | [4] | [5] | [19] | [18]
active: [6] 7.47 µM | [7] 49.3 µM

CCOC(=O)C1OC1(C)c1ccccc1 (stereo not drawn)
inactive: [12] | [3] | [14] | [15] | [5] | [6] | [19] | [9] | [10] | [17] | [18] | [13]

CC(O)CN(CC(C)O)CC(C)O (stereo not drawn)
inactive: [20] | [1] | [12] | [3] | [14] | [15] | [5] | [19] | [16] | [10] | [18]

O=C1C(Cl)=C(Cl)C(=O)C(Cl)=C1Cl
inactive: [20] | [2] | [12] | [15] | [5] | [7] | [16] | [8] | [9] | [10] | [11]
active: [1] 72.4 µM | [10] 58.9 µM | [17] 21.6 µM and 44.2 µM | [18] 73.4 µM and 73.7 µM | [13] 81.6 µM

C=C(Cl)Cl
inactive: [20] | [2] | [12] | [4] | [14] | [15] | [5] | [7] | [16] | [10] | [18]

C[N+](C)(C)CC(=O)O
active: [13] 25.6 µM
inactive: [2] | [3] | [4] | [15] | [7] | [19] | [16] | [11]

COCC(=O)N(c1c(C)cccc1C)N1CCOC1=O
inactive: [1] | [12] | [3] | [4] | [7] | [10] | [17]

C=COCCCl
inactive: [1] | [2] | [3] | [4] | [15] | [19] | [16] | [9] | [13] | [11]

ClC1=C(Cl)[C@]2(Cl)[C@@H]3[C@@H](Cl)[C@H](Cl)C[C@@H]3[C@@]1(Cl)C2(Cl)Cl
inactive: [20] | [1] | [12] | [3] | [14] | [6] | [19] | [13]

CC(C)CCCCCCCOP(=O)(Oc1ccccc1)Oc1ccccc1
inactive: [1] | [2] | [12] | [4] | [14] | [5] | [7] | [8] | [10] | [17] | [18] | [13]

CCCCNP(N)(N)=S
inactive: [1] | [2] | [3] | [5] | [6] | [7] | [10] | [17] | [18]

CC1(C)CC(=O)CC(C)(C)N1[O]
inactive: [20] | [1] | [12] | [3] | [4] | [5] | [6] | [7] | [8] | [10] | [18] | [13]

— PubChem BioAssay (EPA / NIEHS)
